The target in test [1] is Progesterone receptor (Homo sapiens) (UniProt P06401). Put plainly: qHTS assay to identify small molecule antagonists of the progesterone receptor (PR) signaling pathway (AID 1346795; active = well fitted inhibition curve with a large enough effect in the signal ratio in the repeat runs, not every such curve was filed as active; the % refers to the signal ratio; also: potency is read from the fitted curve at half-maximal effect). The essentials:
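Inhibition of R5020-induced (1 nM final) beta-lactamase reporter signal in PR-UAS-bla HEK293T cells was scored by FRET fluorescence after overnight (16 hr) compound treatment.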
(qHTS replaces the single test concentration by a dilution series.)

Test [2] in a line: qHTS assay to identify small molecule antagonists of the progesterone receptor (PR) signaling pathway - cell viability counter screen (AID 1346798). Also: series mostly up to about 92 µM; % is scaled to controls: 0 for no effect and ±100 for the full control effect; nearly all actives have a fitted effect of over 50% in size. The essentials:
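ATP content as viability readout: CellTiter-Glo luminescence, 30 min room temperature, in PR-UAS-bla HEK293T cells after 16 hr compound/R5020 treatment at 37C and 5% CO2.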

Test [3] is described as follows: qHTS assay to identify small molecule agonists of the progesterone receptor (PR) signaling pathway - cell viability counter screen (AID 1346799; calls by dose curve; also: nearly all actives have a fitted effect of over 45% in size; also: potency is read from the fitted curve at half-maximal effect). In outline: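 Cytotoxicity in PR-bla HEK293T cells: 16 h compound, 37C; CellTiter-Glo added post-FRET read; luminescence after 30 min RT.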
A short description of test [4]: qHTS assay to identify small molecule antagonists of the TGF-beta/Smad signaling pathway - cell viability counter screen (AID 1346824). Also: % is scaled to controls: 0 for no effect and ±100 for the full control effect; nearly all actives have a fitted effect of over 50% in size. In outline:
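Cytotoxicity counter-screen run in the same wells as the beta-lactamase Smad reporter read: CellTiter-Glo luminescence after 30 min at room temperature. HEK 293T SBE-bla cells had 5 hr compound exposure at 37 C with TGF-beta1 (0.25 ng/mL stock).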

Test [5] can be described thus: qHTS assay to identify small molecule agonists of the TGF-beta/Smad signaling pathway - cell viability counter screen (AID 1346829). Also: top concentration of the series differs between compounds; % is scaled to controls: 0 for no effect and ±100 for the full control effect; nearly all actives have a fitted effect of over 45% in size. In outline: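 CellTiter-Glo luminescence readout; SBE-bla HEK 293T cells, overnight plating, compound 5 hr at 37 C/5% CO2, then bla substrate 2 hr RT, then CellTiter-Glo 30 min RT.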
The nature of test [6]: qHTS assay to identify small molecule agonists of the TGF-beta/Smad signaling pathway (AID 1346859; active = well fitted activation curve with a large enough effect in the signal ratio in the repeat runs, not every such curve was filed as active; the % refers to the signal ratio; also: series mostly up to about 77 µM; % is scaled to controls: 0 for no effect and ±100 for the full control effect). The essentials:
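Stable Smad binding element-beta-lactamase HEK 293T cells; 5 hr compound exposure at 37 C under 5% CO2; 2 hr room-temperature substrate step; fluorescence excited at 405 nm, collected at 460 nm and 530 nm.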

Test [7] in a line: Human pregnane X receptor (PXR) small molecule agonists, qHTS cell viability counter screen (AID 1346977). Also: nearly all actives have a fitted effect of over 50% in size. Also: potency is read from the fitted curve at half-maximal effect. The essentials:
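Readout is CellTiter-Fluor fluorescence from PXR-Luc HepG2 cells. Plated cells rested 5hr, then were treated with compounds for 24hr at 37C and 5% CO2, with reagent present during the last hour.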

The nature of test [8]: Caspase-3/7 induction in HepG2 cells by small molecules, qHTS assay (AID 1346978). Also: nearly all actives have a fitted effect of over 15% in size. Also: potency is read from the fitted curve at half-maximal effect. The essentials: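 Caspase-3/7 induction was measured by Caspase-Glo 3/7 luminescence (30 min, room temperature) after a 17 hr compound exposure of wild-type HepG2 cells seeded at 2,000 per well and pre-incubated 5 hr.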
Test [9] in a line: Caspase-3/7 induction in CHO-K1 cells by small molecules, qHTS cell viability counter screen (AID 1346979). Also: nearly all actives have a fitted effect of over 35% in size. Also: potency is read from the fitted curve at half-maximal effect. In outline: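 To flag cytotoxic compounds, treated CHO-K1 wild-type cells were given CellTiter-Fluor at 16hr and read fluorescently after 1hr at 37C; the caspase-3/7 luminescence was measured in these same wells.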
Test [10] in a line: Caspase-3/7 induction in CHO-K1 cells by small molecules, qHTS assay (AID 1346980). Also: % is scaled to controls: 0 for no effect and ±100 for the full control effect; nearly all actives have a fitted effect of over 15% in size. The essentials:
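Luminescent Caspase-Glo 3/7 read (30min, room temperature) quantified apoptosis induction. Cells were wild-type CHO-K1, treated with compound for 17hr at 37 C and 5% CO2.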

A short description of test [11]: Caspase-3/7 induction in HepG2 cells by small molecules, qHTS cell viability counter screen (AID 1346981). Also: nearly all actives have a fitted effect of over 30% in size. Also: potency is read from the fitted curve at half-maximal effect. The essentials:
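After a 5-hr attachment period at 37 C and 5% CO2, wild-type HepG2 cells received compounds in DMSO. Sixteen hours later CellTiter-Fluor was dispensed and the fluorescent signal quantified after a further hour.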

Test [12] addresses Nuclear receptor subfamily 1 group I member 2 (Homo sapiens) (UniProt O75469). Description: Human pregnane X receptor (PXR) small molecule agonists, qHTS assay (AID 1346982). Also: nearly all actives have a fitted effect of over 35% in size. Also: potency is read from the fitted curve at half-maximal effect. As to activation: % is scaled to controls: 0 for no effect and ±100 for the full control effect. In outline:
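Tox21 qHTS; PXR-Luc HepG2; compounds pinned from DMSO; 24 hr, 37 C; ONE-Glo luciferase detection, 30 min room temperature.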

Test [13] deals with Acetylcholinesterase (Homo sapiens) (UniProt P22303). Description: Acetylcholinesterase (AChE) small molecule antagonists: colormetric cell-based qHTS assay (AID 1347395; calls by dose curve; also: nearly all actives have a fitted effect of over 30% in size; also: potency is read from the fitted curve at half-maximal effect). The essentials:
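Neuroblastoma line SH-SY5Y supplied the enzyme; cells were preincubated with compound for 30 min at 37 C and 5% CO2. Acetylthiocholine with DTNB was then added for 90 min at 37 C, and thiocholine was measured by colour.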

Test [14] deals with Thyrotropin-releasing hormone receptor (Homo sapiens) (UniProt P34981). Description: qHTS assay to identify small molecule antagonists of the thyrotropin-releasing hormone receptor (TRHR) signaling pathway (AID 1346877; active = well fitted inhibition curve with a large enough effect in the repeat runs, not every such curve was filed as active; also: potency is read from the fitted curve at half-maximal effect). In outline:
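Calcium signal in dye-loaded TRHR/HEK293 cells; compounds added 5 min before TRH (1 nM final); fluorescence monitored 3 min at 1 s steps.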

For test [15] the target is unchanged. Description: qHTS assay to identify small molecule agonists of the thyrotropin-releasing hormone receptor (TRHR) signaling pathway (AID 1346891; calls by dose curve; also: potency is read from the fitted curve at half-maximal effect;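 as to activation: HEK293 cells expressing TRHR with calcium dye readout; series mostly up to about 58 µM; % is scaled to controls: 0 for no effect and ±100 for the full control effect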). The essentials: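 In 1536-format, 1500 TRHR-Hek293 cells per well grew 18 h, took up calcium dye for 2 h at 37 °C, received compound, and were read kinetically; 15-point titrations, triplicates.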
Test [16] has as its target Progesterone receptor (Homo sapiens) (UniProt P06401). Description: qHTS assay to identify small molecule agonists of the progesterone receptor (PR) signaling pathway (AID 1346784; calls by dose curve; also: % is scaled to controls: 0 for no effect and ±100 for the full control effect; nearly all actives have a fitted effect of over 30% in size). In outline: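 Using charcoal-stripped serum (2%) to limit endogenous steroids, PR-UAS-bla HEK 293T cells received compounds for 16 hr at 37C after 6 hr plating; beta-lactamase FRET fluorescence was recorded following 2 hr substrate loading at room temperature.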

Test [17] concerns the target Nuclear receptor subfamily 1 group I member 2 (Rattus norvegicus) (UniProt Q9R1A7). Description: Rat pregnane X receptor (rPXR) activation by small molecules, qHTS assay (AID 1346983). Also: % is scaled to controls: 0 for no effect and ±100 for the full control effect; nearly all actives have a fitted effect of over 20% in size. As to conditions: rPXR luciferase reporter cells, One-Glo luminescence, 24 h; max activation: active compounds read high. In outline: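 Luminescent readout (One-Glo luciferase, 30 min room temperature) followed 24 hr compound treatment at 37 C of rPXR cells plated 2,000 per well and preincubated 5hr; qHTS format with compounds delivered in DMSO.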

The target of test [18] is Nuclear receptor subfamily 1 group I member 2 (Homo sapiens) (UniProt O75469). Put plainly: CYP3A4 induction through human pregnane X receptor (PXR) by small molecules, qHTS assay (AID 1346984). Also: potency is read from the fitted curve at half-maximal effect; nearly all actives have a fitted effect of over 40% in size. The essentials: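 Cells (DPX-2; HepG2 with PXR element plus CYP3A4-promoter luciferase) settled 5hr, then were treated 24hr at 37C. A 3hr, 3uM-final Luciferin-IPA step preceded luminescence measurement with One-Glo.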
Chain of Nuclear receptor subfamily 1 group I member 2 (Homo sapiens) (O75469 whole entry, looked up): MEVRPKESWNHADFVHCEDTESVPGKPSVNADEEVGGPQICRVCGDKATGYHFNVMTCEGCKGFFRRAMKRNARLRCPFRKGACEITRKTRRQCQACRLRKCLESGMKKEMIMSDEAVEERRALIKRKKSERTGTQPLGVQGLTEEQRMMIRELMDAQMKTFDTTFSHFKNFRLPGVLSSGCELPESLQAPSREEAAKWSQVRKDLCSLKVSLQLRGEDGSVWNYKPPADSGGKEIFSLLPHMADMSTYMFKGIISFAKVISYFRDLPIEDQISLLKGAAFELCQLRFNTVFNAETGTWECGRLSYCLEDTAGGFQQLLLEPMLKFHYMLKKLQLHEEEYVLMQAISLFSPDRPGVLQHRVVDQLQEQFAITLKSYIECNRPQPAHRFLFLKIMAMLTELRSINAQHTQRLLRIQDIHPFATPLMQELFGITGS

Test [19] has the same target. Put plainly: Human pregnane X receptor (PXR) activation by small molecules, qHTS assay (AID 1346985). Also: potency is read from the fitted curve at half-maximal effect; nearly all actives have a fitted effect of over 40% in size. The essentials:
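DPX-2 cells (HepG2 co-transfected with a PXR response element and a CYP3A4-promoter luciferase construct) were seeded at 2,000 per well, rested 5 hr at 37C, then exposed to DMSO-dissolved compounds for 24 hr. Activation was read as luciferase luminescence.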

Values joined by “and” are separate entries in the source; they are usually repeats but may differ in a detail not shown here. Identical values can stand only once. Unmarked numbers belong to inactive results. Inconclusive results are not listed. Active and inactive are the calls of the source. Unless noted, calls follow the shape of the dose curve; as a rule, active = well fitted curve in the direction sought with a large enough effect in the repeat runs; inconclusive = weak or mixed curves; inactive = no such curve, though single readings can be large; an effect the other way counts as inactive or inconclusive.

Results on eleven compounds are retold here after PubChem BioAssay (Tox21).

Chain of Thyrotropin-releasing hormone receptor (Homo sapiens) (P34981 whole entry, looked up): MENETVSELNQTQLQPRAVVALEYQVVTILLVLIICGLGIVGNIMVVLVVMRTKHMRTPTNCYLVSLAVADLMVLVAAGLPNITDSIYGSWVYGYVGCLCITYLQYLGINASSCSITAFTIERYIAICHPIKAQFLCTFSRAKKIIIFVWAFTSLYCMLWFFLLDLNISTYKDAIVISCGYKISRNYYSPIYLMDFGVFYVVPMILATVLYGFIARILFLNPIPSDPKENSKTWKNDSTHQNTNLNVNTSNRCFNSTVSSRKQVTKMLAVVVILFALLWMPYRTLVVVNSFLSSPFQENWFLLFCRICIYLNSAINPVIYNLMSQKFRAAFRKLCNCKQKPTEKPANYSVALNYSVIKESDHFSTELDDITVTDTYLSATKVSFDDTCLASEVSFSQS
Chain of Acetylcholinesterase (Homo sapiens) (P22303 whole entry, looked up): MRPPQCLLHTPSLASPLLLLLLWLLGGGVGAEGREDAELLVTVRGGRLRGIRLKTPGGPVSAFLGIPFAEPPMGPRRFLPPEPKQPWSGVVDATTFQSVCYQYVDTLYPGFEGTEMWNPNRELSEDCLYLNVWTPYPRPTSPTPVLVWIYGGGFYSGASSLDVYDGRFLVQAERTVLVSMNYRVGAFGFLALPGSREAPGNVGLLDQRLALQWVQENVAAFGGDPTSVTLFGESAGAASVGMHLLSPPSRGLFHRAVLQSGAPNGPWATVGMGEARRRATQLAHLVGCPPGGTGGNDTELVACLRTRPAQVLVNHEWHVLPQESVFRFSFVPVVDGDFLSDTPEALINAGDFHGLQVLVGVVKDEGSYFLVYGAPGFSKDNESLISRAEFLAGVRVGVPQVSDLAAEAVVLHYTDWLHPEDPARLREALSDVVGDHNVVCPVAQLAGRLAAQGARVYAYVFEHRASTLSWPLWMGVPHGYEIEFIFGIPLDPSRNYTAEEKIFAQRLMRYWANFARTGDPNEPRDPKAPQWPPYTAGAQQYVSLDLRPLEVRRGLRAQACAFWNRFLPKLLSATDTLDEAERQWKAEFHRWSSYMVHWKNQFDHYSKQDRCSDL
Chain of Progesterone receptor (Homo sapiens) (P06401 whole entry, looked up): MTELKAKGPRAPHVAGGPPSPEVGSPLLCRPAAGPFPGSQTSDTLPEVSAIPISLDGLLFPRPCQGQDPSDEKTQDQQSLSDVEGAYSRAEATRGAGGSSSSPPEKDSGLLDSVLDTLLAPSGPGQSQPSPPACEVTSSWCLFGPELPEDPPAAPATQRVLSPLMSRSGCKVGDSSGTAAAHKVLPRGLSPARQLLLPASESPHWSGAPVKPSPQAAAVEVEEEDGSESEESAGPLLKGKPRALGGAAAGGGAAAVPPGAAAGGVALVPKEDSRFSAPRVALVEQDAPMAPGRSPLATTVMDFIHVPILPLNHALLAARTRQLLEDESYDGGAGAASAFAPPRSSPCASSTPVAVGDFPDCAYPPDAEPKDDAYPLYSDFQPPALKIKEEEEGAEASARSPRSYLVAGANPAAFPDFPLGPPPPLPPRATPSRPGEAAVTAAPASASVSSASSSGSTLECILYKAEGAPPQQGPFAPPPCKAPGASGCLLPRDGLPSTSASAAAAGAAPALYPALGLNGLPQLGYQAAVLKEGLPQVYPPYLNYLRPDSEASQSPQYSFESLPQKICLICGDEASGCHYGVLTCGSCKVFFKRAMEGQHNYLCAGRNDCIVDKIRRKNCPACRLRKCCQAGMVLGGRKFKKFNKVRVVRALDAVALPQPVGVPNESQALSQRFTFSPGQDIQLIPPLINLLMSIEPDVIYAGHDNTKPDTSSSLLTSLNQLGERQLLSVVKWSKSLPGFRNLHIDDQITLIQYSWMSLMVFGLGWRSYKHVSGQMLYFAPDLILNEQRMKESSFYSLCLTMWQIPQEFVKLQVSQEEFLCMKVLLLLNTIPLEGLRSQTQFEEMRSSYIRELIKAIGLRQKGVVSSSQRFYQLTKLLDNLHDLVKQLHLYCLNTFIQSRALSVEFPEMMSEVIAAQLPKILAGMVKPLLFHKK
Chain of Nuclear receptor subfamily 1 group I member 2 (Rattus norvegicus) (Q9R1A7 whole entry, looked up): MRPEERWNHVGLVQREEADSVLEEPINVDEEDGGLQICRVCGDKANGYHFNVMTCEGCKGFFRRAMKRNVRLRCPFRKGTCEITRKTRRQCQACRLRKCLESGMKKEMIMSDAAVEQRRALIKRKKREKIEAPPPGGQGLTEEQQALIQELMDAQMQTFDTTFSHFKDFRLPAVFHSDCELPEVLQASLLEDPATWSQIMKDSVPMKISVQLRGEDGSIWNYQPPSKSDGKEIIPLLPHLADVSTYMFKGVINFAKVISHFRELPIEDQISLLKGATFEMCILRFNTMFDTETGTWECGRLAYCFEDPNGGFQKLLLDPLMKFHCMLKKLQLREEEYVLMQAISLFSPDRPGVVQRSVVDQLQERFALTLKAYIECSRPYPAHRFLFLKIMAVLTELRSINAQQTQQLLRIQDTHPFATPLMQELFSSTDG

Consider `OCC(Br)CBr` (stereo not given), for which the Potency result in test [1], in test [2], in test [3], in [4], in test [5] and in test [7] was “inactive” throughout. The Potency entry in test [8], in [9], in test [10], in test [11], in test [12] and in test [13] was “inactive” in each case. Moreover, the call in test [6] was inactive.
Regarding `COP(=O)(OC)Oc1ccc([N+](=O)[O-])cc1`, the Potency result in test [2], in test [4], in test [5], in [14], in test [15] and in test [8] was “inactive” throughout. The Potency entry in [10] and in test [12] was “inactive” throughout. For the same compound, the result in test [6] was inactive.
Consider `CCNc1nc(NC(C)C(C)C)nc(SC)n1` (stereo not given), for which the Potency result in test [2], in test [3], in test [4], in test [5], in [7] and in test [8] was “inactive” in each case. In addition, the Potency entry in test [9], in test [10], in test [11] and in test [13] was “inactive” each time. Moreover, in test [6], the call was inactive. Besides, in [12], the Potency is 30.6 µM (active).
Consider `N#Cc1c[nH]cc1-c1cccc2c1OC(F)(F)O2`, for which the Potency result in [2], in test [4], in test [14], in test [15], in [10] and in test [13] was “inactive” in each case. Moreover, the Potency was 12.2 µM (active) in [8], 48.6 µM (active) in test [9] and 27.3 µM (active) in [12].
As to `CCC[CH2][Sn]([CH2]CCC)([O]C(C)=O)[O]C(C)=O`, the Potency in [1] is 0.195 µM (active); in test [3] it was 0.978 µM (active); in test [7] it was 27.6 µM (active); in test [11], 49 µM (active); in test [12] it was 7.77 µM (active). The Potency entry in [4], in test [5], in [8], in test [10] and in test [13] was “inactive” throughout.
Turning to `CN1CCc2cc(Cl)c(O)cc2[C@H]2c3ccccc3CC[C@@H]21`, the Potency result in test [16], in [2], in test [4], in test [5], in test [8] and in [10] was “inactive” each time. Further, the Potency entry in test [12] is “inactive”. Further, the compound was classed as inactive in test [6]. Further, in [17], the max activation was 0.833%. In addition, the Potency in test [18] and in test [19] was 2.24 µM (active) each time.
For the compound `c1ccc2c(c1)cc1ccc3cccc4ccc2c1c34`, the Potency result in test [3], in test [4], in [14], in [15], in [7] and in test [10] was “inactive” each time. Besides, the Potency result in [13] is “inactive”. Moreover, the values for the Potency in [8] and in test [12] were 6.99 µM (active) and 5.55 µM (active), respectively.
For the compound `O=c1[nH]c2cc(Cl)ccc2n1C1CCNCC1`, the Potency entry in test [1], in test [2], in [4], in test [5], in test [14] and in [15] was “inactive” throughout. The Potency entry in [7], in test [8], in test [9], in [10], in test [11] and in test [12] was “inactive” in each case. In [13], the Potency result was “inactive”. For the same compound, the compound was classed as inactive in test [6].
On to `CCOP(=O)(OCC)Oc1cc(C)nc(C(C)C)n1`, for which the Potency entry in test [1], in [2], in test [3], in test [5], in [14] and in test [15] was “inactive” each time. In addition, the Potency result in test [7], in test [8], in test [9], in test [10], in test [11] and in [12] was “inactive” in each case. Also, in [13], the Potency was 0.142 µM (active).
Consider `O=C1C2(Cl)C3(Cl)C4(Cl)C(Cl)(Cl)C5(Cl)C3(Cl)C1(Cl)C5(Cl)C24Cl` (stereo not given), for which the Potency is 29.3 µM (active) in test [1]; 28.9 µM (active) in [14]; 30.4 µM (active) and 37.3 µM (active) in [15]; 42.6 µM (active) in test [7]; 30.1 µM (active) and 65.7 µM (active) in [8]; 37.9 µM (active) and 46.5 µM (active) in [9]. Moreover, the Potency in [11] is 60.1 µM (active); in test [12], 10.7 µM (active) and 10.4 µM (active). The Potency entry in test [4] and in test [13] was “inactive” throughout. In test [6], the call was inactive.
Take `[C-]1=CC=CC1.[Cl][Zr+2][Cl].c1cc[cH-]c1`: the Potency entry in test [1], in [2], in test [3], in [4], in test [7] and in test [9] was “inactive” in each case. Moreover, the Potency entry in test [10] and in test [11] was “inactive” in each case. The outcome in test [6] was inactive.
